Results published in PubChem BioAssay.
Active and inactive are the calls of the source. Unless noted, no rule for the calls is given here.

Tests used:
[1] = liver-stage malaria parasite load reduction – cell-based, known kinase inhibitor set, luminescence, hepatoma host viability (AID 624392); conditions: Plasmodium liver stage in hepatoma cells, luciferase luminescence, concentration not given here; liver cell % of control: measured here: host liver cell viability; parasite % of control: stronger effect = lower value;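 also: infected cells incubated roughly two days before readout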
[2] = altered dexamethasone sensitivity, NF-kB reporter, cell-based, luciferase, IL-1B stimulus (AID 624486); conditions: IL-1B + dexamethasone, luminescence; percent of negative control (+Dex): actives lie on both sides, concentration not given here; z-score: measured here: IL-1B alone, no Dex;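 as to percent of negative control (+Dex): 100% = mean signal of vehicle control wells on the plate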
[3] = target: Cellular tumor antigen p53 (Homo sapiens) (UniProt P04637); experiment: GFP-p53 level modulators in HPV16+ cells – imaging, known kinase inhibitor set, EGFP/DsRed ratio (AID 1053116); conditions: GFP-p53 stability, stronger effect = higher value; EGFP object count: measured here: GFP-p53 positive objects count;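 also: cells exposed to compounds for 24 h at 37 °C before reading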
Chain of Cellular tumor antigen p53 (Homo sapiens) (P04637 whole entry, looked up): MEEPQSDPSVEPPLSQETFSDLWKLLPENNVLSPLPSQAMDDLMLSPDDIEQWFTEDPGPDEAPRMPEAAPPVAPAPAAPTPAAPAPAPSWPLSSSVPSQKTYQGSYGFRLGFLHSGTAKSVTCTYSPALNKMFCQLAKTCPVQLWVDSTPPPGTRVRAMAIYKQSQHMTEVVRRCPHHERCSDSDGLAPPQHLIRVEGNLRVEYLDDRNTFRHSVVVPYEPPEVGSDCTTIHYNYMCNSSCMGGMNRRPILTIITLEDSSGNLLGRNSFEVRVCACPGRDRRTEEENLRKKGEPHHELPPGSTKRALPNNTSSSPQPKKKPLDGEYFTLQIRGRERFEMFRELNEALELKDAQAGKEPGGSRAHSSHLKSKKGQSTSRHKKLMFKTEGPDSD

[4] = inducers of IRF3 signaling, differentiated THP-1 – cell-based, PMA-stimulated THP-1, luminescence (AID 1053176); conditions: PMA-differentiated THP-1, IRF3 reporter luminescence; stronger effect = higher value
[5] = C. elegans survival during P. aeruginosa infection – whole organism (AID 651566);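 also: tested at 14 µM; sign flipped so higher z means a lower ratio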; conditions: C. elegans killed by P. aeruginosa, survival ratio
[6] = pro-inflammatory signaling induction in mouse macrophages – cell-based, murine, luminescence (AID 652131); conditions: murine macrophage pro-inflammatory reporter, stronger effect = higher value
[7] = MELAS cybrid and Rieske KO viability enhancers – cell-based, MELAS cybrids, Rieske KO mouse fibroblasts, CellTiter-Glo, primary screen (AID 1508586;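 active = mean z-score across replicates of 1.96 or higher in either the MELAS or the Rieske mutant cell line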;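 also: z relative to plate mean and SD of compound and empty wells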); conditions: low glucose

SMILES | liver cell % of control [1] | parasite % of control [1] | percent of negative control (+Dex) [2] | z-score [2] | EGFP object count [3] | EGFP/DsRed ratio [3] | fraction signal [4] | z-score [5] | z-score [6] | z-score ([7]; MELAS cybrid survival, CellTiter-Glo 48 h, stronger effect = higher value) | z-score ([7]; Rieske KO mouse fibroblast survival, CellTiter-Glo 72 h)
Cn1cc(C2=C(NN3CCOCC3)C(=O)NC2=O)c2ccccc21 | 102% | 52.1% (inactive) | 101% (inactive) | 0.61 | 7 | 0.147 (inactive) | -0.016 (inactive) |  |  |  | 
Cn1cc(C2=C(c3cn(CCCCO)c4ccccc34)C(=O)NC2=O)c2ccccc21 | 84% | 14.3% (inactive) | 108% (inactive) | -1.57 | 32.5 | 0.668 (inactive) | -0.005 (inactive) |  |  |  | 
Cn1cc(C2=C(c3cn(C)c4cc(C(N)=O)ccc34)C(=O)NC2=O)c2ccccc21 | 96.9% | 59.1% (inactive) | 95% (inactive) | -0.22 | 56.5 | 0.829 (active) | -0.0005 (inactive) |  |  |  | 
COc1ccccc1C(=O)c1cnc(NC2CCN(S(C)(=O)=O)CC2)nc1N | 100% | 96.6% (inactive) | 85% (inactive) | -1.16 | 5 | 0.0796 (inactive) | 0.0015 (inactive) |  |  |  | 
COc1cccc(C2=C(c3c(C)n(C)c4ccccc34)C(=O)NC2=O)c1 | 97.6% | 66.1% (inactive) | 91% (inactive) | -0.5 | 6 | 0.121 (inactive) | -0.0005 (inactive) |  |  |  | 
CS(=O)(=O)CCCn1c(=O)c(Oc2ccc(F)cc2F)cc2cnc(NC3CCOCC3)nc21 | 98.7% | 51.4% (inactive) | 101% (inactive) | 0.05 | 1 | 0.0135 (inactive) | -0.009 (inactive) |  |  |  | 
Cn1c(=O)c(Oc2ccccc2)cc2cnc(NC3CCOCC3)nc21 | 106% | 60.6% (inactive) | 105% (inactive) | 1.03 | 3.5 | 0.0479 (inactive) | -0.005 (inactive) |  |  |  | 
Cc1ccccc1C1=C(c2cn(C)c3ccccc23)C(=O)NC1=O | 136% | 37% (inactive) | 96% (inactive) | -1.4 | 22 | 0.4 (inactive) | 0.0035 (inactive) |  |  |  | 
Cc1[nH]nc2c1N=C(c1ccccc1F)c1cc(C#N)ccc1N2 | 96.8% | 68.4% (inactive) | 157% (active) | 0.015 | 99.5 | 0.814 (active) | 0.0055 (inactive) |  |  |  | 
CNc1ncc2cc(Oc3ccc(F)cc3F)c(=O)n(C)c2n1 | 109% | 65.3% (inactive) | 94.5% (inactive) | 1.49 | 2.5 | 0.0112 (inactive) | -0.001 (inactive) |  |  |  | 
CC(C)(O)CCc1cccc(C(=O)c2cnn(-c3ccc(F)cc3)c2N)c1 | 105% | 56.9% (inactive) | 110% (inactive) | 0.16 | 1.5 | 0.0442 (inactive) | 0.0185 (inactive) |  |  |  | 
Nc1c(C(=O)c2cccc(-c3ccncc3)c2)cnn1-c1ccc(F)cc1F | 92.7% | 53.9% (inactive) | 102% (inactive) | 0.04 | 5 | 0.0527 (inactive) | -0.009 (inactive) |  |  |  | 
Cn1c(=O)c(Sc2ccccc2F)cc2cnc(NC3CCOCC3)nc21 | 103% | 68.5% (inactive) | 107% (inactive) | 0.685 | 2 | 0.0407 (inactive) | -0.0075 (inactive) |  |  |  | 
CNC(C#Cc1c(F)ccc2c1C(=Cc1[nH]ccc1OC)C(=O)N2)CO (configuration not stated) | 129% | 62.7% (inactive) | 144% (active) | 1.07 | 51.5 | 0.055 (inactive) | 0.001 (inactive) |  |  |  | 
CC(=C1SC(=NCc2cccs2)NC1=O)c1ccc2ncccc2c1 | 89.5% | 33.7% (inactive) | 92.5% (inactive) | -0.085 | 5 | 0.0357 (inactive) | -0.009 (inactive) |  |  |  | 
Cn1cc(C2=C(c3cn(C)c4ccccc34)C(=O)NC2=O)c2ccccc21 | 115% | 66.6% (inactive) | 110% (inactive) | -0.485 | 25.5 | 0.17 (inactive) | -0.001 (inactive) |  |  |  | 
O=C1NC(=NCc2cccs2)SC1Cc1ccc2ncccc2c1 (configuration not stated) | 108% | 12.8% (inactive) | 96% (inactive) | -0.14 | 2.5 | 0.109 (inactive) | 0.0035 (inactive) |  |  |  | 
CCS(=O)(=O)c1ccc(OC)c(Nc2ncc(-c3cccc(F)c3)o2)c1 | 140% | 19.6% (inactive) | 84.5% (inactive) | -0.335 |  |  | -0.0005 (inactive) | -0.615 (inactive) | -0.303 (inactive) | 1.69 (inactive) | -0.478
Cn1cc(C2=C(c3cccc(N)c3)C(=O)NC2=O)c2ccccc21 | 102% | 14.9% (inactive) | 124% (active) | -1.23 | 23.5 | 0.303 (inactive) | -0.005 (inactive) |  |  |  | 
Cn1cc(C2=C(c3ccc(N)cc3)C(=O)NC2=O)c2ccccc21 | 135% | 32.1% (inactive) | 100% (inactive) | -0.99 | 28.5 | 0.493 (inactive) | -0.005 (inactive) |  |  |  | 
